In all, about 5,500 compounds went through this assay and about 2,000 (36%) were called active. Inconclusive results (about 18%) are left out. Cut-off read from the data, not from the text of the source: active = normalized growth mostly below about 0.91 (no sharp cut-off); inconclusive = no clear call, values can overlap the other calls; inactive = mostly above about 0.92. The list shows a part of the results.
Test: chemical genetic growth profiling, strain panel (AID 1159580);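 note: tested at 20 µM; growth read once vehicle control cultures reached saturation at 30 °C; 1 = growth at the plate median or of vehicle wells; lower values mean less growth of the strain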
Details: S. cerevisiae deletion strains, growth OD
[1] = locus YAL013W, strain DEP1, active compounds read low
[2] = locus YBR229C, strain ROT2, active compounds read low
[3] = locus YDL101C, strain DUN1, active compounds read low
[4] = locus YDR150W, strain NUM1, active compounds read low
[5] = locus YEL061C, strain CIN8, active compounds read low
[6] = locus YGR078C, strain PAC10, active compounds read low
[7] = locus YHR030C, strain SLT2, active compounds read low
[8] = locus YHR087W, strain rtc3, active compounds read low
[9] = locus YJR043C, strain POL32, active compounds read low
[10] = locus YJR075W, strain HOC1, active compounds read low
[11] = locus YKL190W, strain CNB1, active compounds read low
[12] = locus YLR039C, strain RIC1, active compounds read low
[13] = locus YLR058C, strain SHM2 (second series), active compounds read low
[14] = locus YLR085C, strain ARP6, active compounds read low
[15] = locus YLR262C, strain YPT6, active compounds read low
[16] = locus YML094W, strain GIM5, active compounds read low
[17] = locus YMR219W, strain ESC1, active compounds read low
[18] = locus YMR263W, strain SAP30, active compounds read low
[19] = locus YNL153C, strain GIM3, active compounds read low
[20] = locus YNL298W, strain CLA4 (second series), active compounds read low
[21] = locus YNL322C, strain KRE1, active compounds read low
[22] = locus YNR030W, strain Alg12, active compounds read low
[23] = locus YOL006C, strain TOP1, active compounds read low
[24] = locus YPL055C, strain LGE1, active compounds read low
[25] = locus YPL241C, strain CIN2, active compounds read low
[26] = locus YPR135W, strain CTF4, active compounds read low
[27] = locus YMR307W, strain GAS1, active compounds read low

Measured: normalized growth

Cn1c(Sc2ccc(C(F)(F)F)cc2[N+](=O)[O-])nnc1C(F)(F)F
inactive: [1] 1 | [2] 1.01 | [3] 1.02 | [4] 0.988 | [5] 1 | [6] 1.01 | [7] 1.04 | [8] 1 | [9] 1 | [10] 0.973 | [11] 1.01 | [12] 1.02 | [13] 1.01 | [14] 1.05 | [15] 1.01 | [16] 1.05 | [17] 0.996 | [18] 0.994 | locus YNL128W, strain TEP1, active compounds read low 0.994 | [19] 1 | [20] 0.993 | [21] 1 | [22] 1.02 | [23] 0.899 | [24] 1.01 | [25] 1.11 | [26] 1.05

Nc1nc(Sc2ccc(C(F)(F)F)cc2[N+](=O)[O-])n[nH]1
inactive: [1] 0.988 | [2] 0.998 | [3] 1.02 | [4] 0.901 | [5] 1.02 | [6] 1.01 | [7] 1.03 | [8] 0.988 | [9] 1.01 | [10] 1.01 | [11] 1 | [12] 1.07 | [13] 1.01 | [14] 1.16 | [15] 1.03 | [16] 0.995 | [17] 1 | [18] 1.01 | [27] 1.24 | [19] 1.01 | [20] 1.01 | [21] 1 | [22] 0.999 | [23] 1.06 | [24] 0.872 | [25] 1.08 | [26] 0.892

Nc1nc(Sc2cc(-n3cccc3)c(Cl)cc2[N+](=O)[O-])n[nH]1
inactive: [1] 0.992 | [2] 1 | [3] 0.998 | [4] 0.997 | [5] 0.994 | [6] 0.995 | locus YGR229C, strain SMI1, active compounds read low 1 | [7] 0.972 | [8] 0.992 | [9] 0.996 | [10] 1.01 | [12] 0.973 | [13] 1 | [14] 0.972 | [15] 1 | [16] 0.983 | [17] 1 | [18] 1.01 | [27] 0.985 | [19] 0.995 | [20] 0.972 | [21] 1 | [22] 0.995 | [23] 1.02 | [24] 0.989 | [25] 0.936 | [26] 0.933

O=C(Nc1ccccc1Sc1ccc(C(F)(F)F)cc1[N+](=O)[O-])C(Cl)Cl
inactive: locus YAR019C, strain CDC15, active compounds read low 0.997 | locus YBL105C, strain PKC1, active compounds read low 0.994 | locus YBR135W, strain CKS1, active compounds read low 0.987 | locus YBR136W, strain MEC1, active compounds read low 0.991 | locus YBR160W, strain CDC28, active compounds read low 0.994 | locus YDL017W, strain CDC7, active compounds read low 1.01 | locus YDL028C, strain MPS1, active compounds read low 0.992 | [3] 0.983 | locus YDL108W, strain KIN28, active compounds read low 0.991 | locus YDL132W, strain cdc53, active compounds read low 0.994 | locus YDL214C, strain PRR2, active compounds read low 0.952 | locus YDR052C, strain DBF4, active compounds read low 1 | locus YDR054C, strain cdc34, active compounds read low 0.998 | locus YDR226W, strain ADK1, active compounds read low 0.993 | locus YDR477W, strain SNF1, active compounds read low 0.985 | locus YER123W, strain YCK3, active compounds read low 0.958 | locus YER133W, strain GLC7, active compounds read low 0.959 | locus YFL009W, strain cdc4, active compounds read low 0.995 | locus YFL029C, strain CAK1, active compounds read low 0.996 | locus YFR003C, strain YPI1, active compounds read low 0.986 | locus YFR019W, strain FAB1, active compounds read low 0.955 | locus YFR028C, strain CDC14, active compounds read low 0.983 | locus YGR040W, strain KSS1, active compounds read low 0.964 | locus YGR052W, strain FMP48, active compounds read low 0.963 | locus YGR092W, strain DBF2, active compounds read low 0.909 | [7] 0.985 | locus YHR079C, strain IRE1, active compounds read low 0.973 | locus YHR082C, strain KSP1, active compounds read low 1.02 | locus YHR205W, strain SCH9, active compounds read low 0.864 | locus YIL147C, strain SLN1, active compounds read low 0.995 | locus YJL095W, strain BCK1, active compounds read low 0.894 | locus YJL128C, strain PBS2, active compounds read low 0.945 | locus YJL157C, strain FAR1, active compounds read low 0.961 | locus YJR016C, strain ILV3, active compounds read low 0.999 | locus YJR066W, strain TOR1 (second series), active compounds read low 0.933 | locus YJR066W, strain TOR1, active compounds read low 1.01 | locus YKL048C, strain ELM1, active compounds read low 0.949 | locus YKL067W, strain YNK1, active compounds read low 0.934 | locus YKL101W, strain HSL1, active compounds read low 0.946 | locus YKL193C, strain SDS22, active compounds read low 0.996 | locus YKL203C, strain TOR2, active compounds read low 1.01 | locus YLR113W, strain HOG1, active compounds read low 0.907 | locus YLR133W, strain CKI1, active compounds read low 0.947 | locus YLR403W, strain SFP1, active compounds read low 0.915 | locus YML070W, strain DAK1, active compounds read low 0.938 | locus YMR001C, strain CDC5, active compounds read low 0.998 | locus YMR205C, strain PFK2 (second series), active compounds read low 0.953 | locus YMR277W, strain FCP1, active compounds read low 0.984 | locus YNL006W, strain LST8, active compounds read low 0.986 | locus YNL020C, strain ARK1, active compounds read low 0.959 | locus YNL161W, strain CBK1, active compounds read low 0.993 | locus YNL183C, strain NPR1, active compounds read low 0.96 | locus YNL207W, strain RIO2, active compounds read low 0.989 | locus YNL222W, strain SSU72, active compounds read low 0.99 | locus YNL307C, strain MCK1 (second series), active compounds read low 0.903 | locus YOL078W, strain AVO1, active compounds read low 0.99 | locus YOL136C, strain PFK27, active compounds read low 0.907 | locus YOR061W, strain CKA2, active compounds read low 0.97 | locus YOR119C, strain RIO1, active compounds read low 1.05 | locus YOR231W, strain MKK1, active compounds read low 0.935 | locus YOR329C, strain SCD5, active compounds read low 0.997 | locus YPL031C, strain PHO85, active compounds read low 0.984 | locus YPL153C, strain RAD53, active compounds read low 0.991 | locus YPL204W, strain HRR25, active compounds read low 0.958 | locus YPL209C, strain IPL1, active compounds read low 0.992 | locus YPL256C, strain CLN2, active compounds read low 1.02 | locus YPR025C, strain CCL1, active compounds read low 0.997 | locus YPR106W, strain ISR1, active compounds read low 0.996 | locus YPR111W, strain DBF20, active compounds read low 0.967 | strain NNK1, active compounds read low 0.976 | strain TSCII, active compounds read low 0.992

From PubChem BioAssay AID1159580 (chemical genetic matrix, 2015)
